target: T1, Aspartate--tRNA(Asp/Asn) ligase (Mycobacterium tuberculosis (strain ATCC 25618 / H37Rv)) (UniProt P9WFW3); assay: Assay for Asp RNA synthetase-1 from Mycobacterium tuberculosis; type: functional; design: scale not given: in the data most compounds retested in dose-response had high values; details: 30 µM
T1 sequence (whole entry): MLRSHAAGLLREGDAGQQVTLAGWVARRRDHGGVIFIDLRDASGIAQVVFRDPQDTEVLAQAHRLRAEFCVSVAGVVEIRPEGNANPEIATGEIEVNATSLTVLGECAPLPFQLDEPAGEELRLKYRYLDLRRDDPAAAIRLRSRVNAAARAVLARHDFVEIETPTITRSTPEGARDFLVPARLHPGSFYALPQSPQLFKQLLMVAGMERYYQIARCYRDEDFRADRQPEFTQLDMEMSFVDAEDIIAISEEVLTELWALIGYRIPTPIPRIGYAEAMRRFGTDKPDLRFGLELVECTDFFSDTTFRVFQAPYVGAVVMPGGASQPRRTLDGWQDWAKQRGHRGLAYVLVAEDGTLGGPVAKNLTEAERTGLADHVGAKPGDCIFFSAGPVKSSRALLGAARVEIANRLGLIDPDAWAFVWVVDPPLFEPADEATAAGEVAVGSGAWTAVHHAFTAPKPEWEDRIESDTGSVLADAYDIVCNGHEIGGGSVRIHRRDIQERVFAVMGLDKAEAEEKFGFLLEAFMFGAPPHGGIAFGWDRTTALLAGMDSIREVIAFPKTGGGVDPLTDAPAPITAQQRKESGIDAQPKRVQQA

Compound	Percent Effect [%]
CCOC1CCN(C(=O)c2c(Cl)c3ccccc3n2C)CC1	-2.01
CC(C)CN1CCCn2nc(CNC(=O)CCCc3cn[nH]c3)cc2C1	-0.885
CNC(=O)Cn1cc(C#N)c(=O)c2cc(Br)ccc21	0.0345
Cc1nn(CCn2ccnc2-c2cc3n(n2)CCCNC3)c(C)c1Cl	-0.0115
COc1ccccc1OCCN1CCCC(c2noc(C3CC3)n2)C1 (stereo not given)	-2.65
CCC(C(=O)NCc1ccncc1)N(c1ccc(OC)cc1)S(C)(=O)=O (stereo not given)	1.25
Cc1cc(S(=O)(=O)N2CCCc3ccc(F)cc32)sc1C(=O)O	1.87
CN(C)CCn1c(=O)oc2ccc(NC(=O)C3CCCO3)cc21 (stereo not given)	-2.08
CCCSCC(=O)Nc1ncn(CC(=O)NCc2ccccc2)n1	1.55
CN(CCO)C(=O)c1coc(CN2CCN(c3ccccc3F)CC2)n1	-3.46
Cc1nn(CCO)c(C)c1CNC1CCc2c(Cl)cccc21 (stereo not given)	0.54
O=C(c1cnn(-c2ccccc2F)c1)N1CCN(CCO)CC1	-3.94
CC(C)n1ccnc1C1CCCN(c2ccccn2)C1 (stereo not given)	-2.15
Cc1ccc(C(NC(=O)[C@H]2CC[C@@H](O)CC2)c2cccnc2)cc1C (stereo not given in full)	-3.21
Cc1nccn1CCC1CCCCN1Cc1ccncc1 (stereo not given)	-1.16
CCN(CC1CN(Cc2ncc(C)o2)CCO1)c1cccnn1 (stereo not given)	-1.34
Cn1ccnc1SCc1nc(C(C)(C)NC(=O)OC(C)(C)C)no1	-0.333
CCN(CC)C(=O)CCNC(=O)Cc1nc(-c2ccco2)oc1C	-1.21
Cc1cccc(CN2C[C@H]3OC(=O)N(CCCN4CCOCC4)[C@H]3C2)n1	-2.42
Cc1cnn(CCNCc2ccc(OCC(N)=O)cc2)c1	-4.2

Reference: ChEMBL document CHEMBL3988442, “University of Dundee, Small-Polar-MMV Screening Library” (2021)
